Test results taken from PubChem BioAssay (NCI).
Compounds without any hit were thinned out: in the full panel of roughly 79,000, 15% have a hit. The source made the active and inactive calls. Cut-off read from the data, not from the text of the source: active = growth inhibition above about 70%; inactive = the rest.

Key:
[1] = NCI Yeast Anticancer Drug Screen. Data for the rad50 strain (AID 155);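 note: 0% = growth of vehicle-only cultures of the same strain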; details: S. cerevisiae rad50 strain growth inhibition; at 50.0 µM; active compounds read high
Outline: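 Genetically altered yeast (DNA repair pathway); compound treatment; growth inhibition vs vehicle ctrl.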

[2] = NCI Yeast Anticancer Drug Screen. Data for the mec2-1 strain (AID 157); details: S. cerevisiae mec2-1 strain, at 50.0 µM, active compounds read high
Outline: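 Strain: mec2-1 (DNA repair/cell cycle alteration). Compound exposure, then growth measured; inhibition expressed relative to vehicle.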

[3] = NCI Yeast Anticancer Drug Screen. Data for the sgs1 mgt1 strain (AID 161);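 note: 0% = growth of cultures given vehicle only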; details: S. cerevisiae sgs1 mgt1 strain, at 50.0 µM, active compounds read high
Outline: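 Read-out: growth inhibition vs vehicle controls. Cells: mutant yeast strain deficient in DNA damage repair.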

[4] = NCI Yeast Anticancer Drug Screen. Data for the cln2 rad14 strain (AID 165);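 note: 0% = growth equal to vehicle treated cultures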; details: S. cerevisiae cln2 rad14 strain, at 50.0 µM, active compounds read high
Outline: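 Compounds are applied to the cln2 rad14 yeast strain, and growth is then compared with that of vehicle-treated cultures to give inhibition.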

[5] = NCI Yeast Anticancer Drug Screen. Data for the bub3 strain (AID 167); details: S. cerevisiae bub3 mutant strain, at 50.0 µM, active compounds read high
Outline: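 Yeast carrying a defined mutation is treated with each compound, and growth is compared with that of vehicle-exposed cells to give inhibition.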

[6] = NCI Yeast Anticancer Drug Screen. Data for the mlh1 rad18 strain (AID 175); details: S. cerevisiae mlh1 rad18 strain growth inhibition; at 50.0 µM; active compounds read high
Outline: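 Read-out is yeast growth inhibition, calculated against vehicle-only controls. The compound was applied to a strain engineered with DNA damage repair alterations.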

Measured: growth inhibition

O=C(Cc1ccccc1)c1ccc(OCC(O)CN2CCN(c3ccccc3)CC2)cc1 (configuration not stated)
active: [1] 97.7% | [2] 98.1% | [3] 99.3% | [4] 93.4% | [5] 84.1% | [6] 96.3%

CC(=O)c1nc(C#N)c(N)o1
inactive: [1] 1.9% | [2] -3.55% | [3] -17.7% | [4] 20.8% | [5] -20.2% | [6] -23.4%

NC(=O)C1CCCN1C(=O)C(Cc1cnc[nH]1)NC(=O)C1CCCC1 (configuration not stated)
inactive: [1] -46.4% | [2] -1.6% | [3] -1.65% | [4] 8.1% | [5] 7.05% | [6] -8.35%

COC(=O)c1ccc(C(=O)OC)c(N)c1
inactive: [1] 0.95% | [2] 5.4% | [3] -1.85% | [4] -33% | [5] 3.95% | [6] 0.5%

CC(C)(C)CC(C)(C)c1ccc(OCCOc2ccc(C(=O)Nc3ccc([N+](=O)[O-])cc3)cc2)cc1
inactive: [1] 49.9% | [2] -0.3% | [3] 42.5% | [4] 6% | [5] -5.65% | [6] 22.9%

O=C(OC(c1ccccc1)c1ccccc1)c1ccccc1C(=O)c1ccccc1
inactive: [1] -18.6% | [2] -15.1% | [3] -21% | [4] -16.6% | [5] -3.25% | [6] -36.1%

Cc1cc2ccccc2n1C
inactive: [1] 4.05% | [2] 5.45% | [3] 39.5% | [4] 10.1% | [5] 31.9% | [6] 18.2%

Cc1cccc(NC(=O)c2ccc(Cl)cc2Cl)n1 (tested in a mixture with another compound)
inactive: [1] -2.95% | [2] -7.05% | [3] 3.45% | [4] -25.6% | [5] 4.05% | [6] 20.9%

CC1=C[C@H](C[C@]2(C)c3c(c4c(C)cccc4oc3=O)O[C@@H]2C)OC1=O
inactive: [1] 1% | [2] 24.4% | [3] 11.3% | [4] 17.2% | [5] -3.2% | [6] 33.2%

O=C(Nc1ccc(F)cc1)C(=O)C(C(=O)c1ccccc1F)C1OC(=O)c2ccccc21 (configuration not stated)
inactive: [1] 2.8% | [2] -0.05% | [3] -10.6% | [4] 1.55% | [5] -0.35% | [6] 2.25%

CCCCCCCCCCCCCCCCS(=O)(=O)N/N=C(/c1cccc(N)c1)N1CCOCC1
inactive: [1] -29.6% | [2] -40.8% | [3] -13.2% | [4] 4.2% | [5] -7.75% | [6] -21.2%

CN1CCC2(CC1)C(=NC1CCCCC1)NC(=O)N2c1ccccc1
inactive: [1] -26.4% | [2] -6.15% | [3] -5.45% | [4] 1.1% | [5] 6.6% | [6] 3.7%

CC12CCC[C@@](C)(C(=O)OC3OC(CO)C(O)C(O)C3O)[C@H]1CCC13CC4CC(OC4(CO)[C@H]1O)[C@@H]23 (some centres not stated)
inactive: [1] -8.45% | [2] -26.1% | [3] -20.9% | [4] -18.8% | [5] -20.7% | [6] -17.9%

O=C(CCc1cc(-c2ccccc2)nc(=S)[nH]1)Nc1ccccc1[N+](=O)[O-]
inactive: [1] 10% | [2] -8.05% | [3] 9% | [4] 29.6% | [5] 15.5% | [6] 7.25%

O=C(O)C(C(=O)O)C(c1cccc([N+](=O)[O-])c1)C(c1ccccc1)[N+](=O)[O-] (configuration not stated)
inactive: [1] 52.5% | [2] 18.2% | [3] 45.5% | [4] 12.2% | [5] 22.2% | [6] 37.7%

Nc1c(S(=O)(=O)O)cc(Nc2cccc(S(N)(=O)=O)c2)c2c1C(=O)c1ccccc1C2=O
inactive: [1] 5.05% | [2] 1.1% | [3] -42.4% | [4] -7.65% | [5] -17.1% | [6] 24.6%

CCOC(=O)CCCC(=O)N(CC(=O)OCC)Cc1ccccc1
inactive: [1] 2.6% | [2] 12.1% | [3] 13.2% | [4] -4.9% | [5] 5% | [6] -5.85%

CC1(C)OC(=O)CC1CCN (configuration not stated)
inactive: [1] -0.75% | [2] -13.5% | [3] -7.05% | [4] -30.9% | [5] 14.9% | [6] 13.2%

CC(=O)C1=CCC2[C@H]3CC=C4C[C@H](O)CC[C@@]4(C)C3CC[C@@]12C (some centres not stated)
inactive: [1] 21.2% | [2] 55.2% | [3] 49.8% | [4] 17.9% | [5] 58.6% | [6] 37.7%

Cc1ccc(S(=O)(=O)C(C#N)(Cc2c[nH]c3ccccc23)Cc2c[nH]c3ccccc23)cc1
inactive: [1] 4.85% | [2] 9.25% | [3] -5.25% | [4] -16.2% | [5] 11.8% | [6] 6.5%

Cc1ccc(NC(=O)CC2C(=O)Nc3ccccc3S2(=O)=O)c(C)c1 (configuration not stated)
inactive: [1] -24.6% | [2] -24.8% | [3] -6.8% | [4] 20.6% | [5] -2.85% | [6] -10.6%

CC[n+]1c([S-])nn(C)c1-c1cnccn1
inactive: [1] -2.8% | [2] -4.9% | [3] -9.05% | [4] -13.9% | [5] 24% | [6] -12.5%

CCCCCOc1ccc(/C=C\C(=O)O)cc1
inactive: [1] 11.3% | [2] 2.55% | [3] -11.2% | [4] -6.75% | [5] -18.4% | [6] -6.35%

O=C1c2ccccc2C(=O)c2c(Cl)cccc21
inactive: [1] 56.6% | [2] 4.7% | [3] -19.2% | [4] -39.5% | [5] -9.35% | [6] 7.35%

CCOc1ccc(NC(C)=O)c([N+](=O)[O-])c1
inactive: [1] -7.05% | [2] -1.25% | [3] 21% | [4] 9.45% | [5] -3.35% | [6] 2.55%

CCOC(=O)N1C=Cc2ccccc2C1C(=N)N (configuration not stated)
inactive: [1] -20.2% | [2] -12.3% | [3] -11% | [4] -7.7% | [5] -6.3% | [6] -13.6%

Cc1cccc(NC(=O)COc2c(C)cc(Cl)cc2Cl)c1
inactive: [1] 23.8% | [2] 15.5% | [3] 38.2% | [4] 0.45% | [5] 38% | [6] 14.8%

NC(=O)/C=C/c1cccnc1
inactive: [1] 4.6% | [2] -0.65% | [3] -7.75% | [4] -34.1% | [5] 11% | [6] 13%

Nc1ccc(C(=O)NN2C(=O)C(Cl)C2c2ccccc2)cc1 (configuration not stated)
inactive: [1] -30.2% | [2] -31.8% | [3] -62.5% | [4] -1.8% | [5] -30.4% | [6] -38.2%

O=C(NC(=S)c1ccccc1)Nc1ccccc1
inactive: [1] 2.1% | [2] 37.5% | [3] 6.85% | [4] -8.85% | [5] 24.4% | [6] 18.9%

CN(CCN(C)C(=O)CCn1cc(F)c(=O)[nH]c1=O)C(=O)CCn1cc(F)c(=O)[nH]c1=O
inactive: [1] 26.1% | [2] 18.2% | [3] 50.4% | [4] 18.1% | [5] 3.05% | [6] 29.9%

COc1ccc(/C=C/C(=O)CC(=O)/C=C/c2ccc(OC)cc2)cc1
inactive: [1] 23.1% | [2] 35% | [3] 7.65% | [4] 0.6% | [5] -2.75% | [6] 10.8%

COc1cccc(Nc2nc(NS(=O)(=O)c3cc(C)c(Cl)cc3S)n[nH]2)c1
inactive: [1] -7.6% | [2] -2.3% | [3] -6.25% | [4] 7.95% | [5] 16.1% | [6] 15.8%

C#C/C=C/CC(OC(C)=O)C1C/C=C\CC(Br)C(CC)O1 (configuration not stated)
inactive: [1] 31.1% | [2] 16.5% | [3] 46% | [4] 36.1% | [5] 49% | [6] 45.3%

O=C1C2C3C=CC(O3)C2C(=O)N1N=C1CCCCC1 (configuration not stated)
inactive: [1] 10.4% | [2] 13.2% | [3] 14.2% | [4] 8.65% | [5] 12.6% | [6] 19.4%

O=C(O)CNS(=O)(=O)c1ccccc1
inactive: [1] -43.5% | [2] -7.7% | [3] -23.1% | [4] -24.6% | [5] -0.8% | [6] 6%

COC(=O)N1c2ccccc2[C@@H](O)[C@@H]1OC
inactive: [1] 14.4% | [2] 11.7% | [3] 7.25% | [4] -4.7% | [5] 11.7% | [6] -6.6%
